Read-out in experiment [1]: Transforming growth factor beta 1 (TGFb1), TGFB1 (gene 7040)
Kind of experiment: BSK_KF3CT_TGFb1: BioMAP Diversity Plus: KF3CT Assay for Transforming growth factor beta 1 (TGFb1) Biomarker Activity (AID 2283072). To be noted: primary human keratinocytes with fibroblasts; actives raise or lower the signal. Put shortly:
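Read-out: ELISA for TGF-b1 in keratinocyte/foreskin fibroblast human skin co-culture, 24 h after dosing; bidirectional curve fit vs DMSO baseline; gain or loss of signal scored.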

Read-out in experiment [2]: C-C motif chemokine 2 (Homo sapiens) (UniProt P13500)
Kind of experiment: BSK_KF3CT_MCP1: BioMAP Diversity Plus: KF3CT Assay for Monocyte Chemoattractant Protein 1 (MCP1/CCL2) Biomarker Activity (AID 2283073). To be noted: primary human keratinocytes with fibroblasts; actives raise or lower the signal. In outline:
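Keratinocytes and foreskin fibroblasts were co-cultured, dosed with chemical, and sampled 24 h later. MCP-1 was quantified by ELISA, and the endpoint was analyzed with bidirectional fitting using DMSO as negative control.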

Read-out in experiment [3]: Matrix Metallopeptidase 9 (MMP9), MMP9 (gene 4318)
In words: BSK_KF3CT_MMP9: BioMAP Diversity Plus: KF3CT Assay for Matrix Metallopeptidase 9 (MMP9) Biomarker Activity (AID 2283074).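 As to AC50: MMP9 protein level quantified by ELISA in the co-culture.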 To be noted: primary human keratinocytes with fibroblasts; actives raise or lower the signal. Put shortly:
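MMP-9 quantified by ELISA after 24 h chemical treatment of primary human skin keratinocyte/fibroblast co-cultures; gain or loss fitted against DMSO, with parallel SRB staining (0.1% SRB, 560 nm) for overt cytotoxicity.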

Read-out in experiment [4]: urokinase plasminogen activator (uPA), PLAU (gene 5328)
In words: BSK_KF3CT_uPA: BioMAP Diversity Plus: KF3CT Assay for urokinase plasminogen activator (uPA) Biomarker Activity (AID 2283075). To be noted: primary human keratinocytes with fibroblasts; actives raise or lower the signal. Put shortly: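 ELISA read-out of uPA 24 h after dosing human skin keratinocytes co-cultured with foreskin fibroblasts. Signal change fitted both ways relative to DMSO; sulforhodamine B on parallel cultures marks overt cytotoxicity.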

Read-out in experiment [5]: CD40, CD40 (gene 958)
Kind of experiment: BSK_LPS_CD40: BioMAP Diversity Plus: LPS Assay for CD40 Biomarker Activity (AID 2283076). To be noted: primary human HUVEC with PBMC; actives raise or lower the signal. In outline:
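CD40 signal, measured by ELISA, is fitted in both directions relative to DMSO vehicle. The system is an LPS-driven human vascular primary co-culture of endothelial cells and PBMC, sampled 24 h after compound addition.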

Read-out in experiment [6]: E-selectin (Homo sapiens) (UniProt P16581)
Kind of experiment: BSK_LPS_Eselectin: BioMAP Diversity Plus: LPS Assay for Eselectin Biomarker Activity (AID 2283077). To be noted: primary human HUVEC with PBMC; actives raise or lower the signal. In outline:
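Signal of E-selectin, detected by ELISA, served as the endpoint; cells were umbilical vein endothelium with PBMC, read 24 h after treatment. DMSO defined baseline, and both increases and decreases were fitted.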

Read-out in experiment [7]: Interleukin-8 (IL8), CXCL8 (gene 3576)
Kind of experiment: BSK_LPS_IL8: BioMAP Diversity Plus: LPS Assay for Interleukin-8 (IL8) Biomarker Activity (AID 2283078). To be noted: primary human HUVEC with PBMC; actives raise or lower the signal. Put shortly: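 Endothelial cells and PBMC from human donors are co-cultured, treated with chemicals and LPS, then assayed for IL-8 by ELISA after 24 h. Parallel SRB staining (0.1% SRB after 10% TCA fixation, 560 nm) flags cytotoxicity.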

The nature of experiment [8]: BSK_LPS_SRB: Viability Assessment in the BioMAP Diversity Plus: LPS Assay (AID 2283079).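 Also: total protein by sulforhodamine B absorbance as a cytotoxicity measure; measured one day after compound addition; fitted in both directions against DMSO so loss or gain of signal counts.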 To be noted: primary human HUVEC with PBMC. In outline: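 Overt cytotoxicity was gauged by sulforhodamine B total-protein staining in a primary human vascular endothelial and mononuclear cell co-culture 24 h post-dosing. Activity was fitted in both directions relative to DMSO.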

Read-out in experiment [9]: Interleukin-1 alpha (IL1a), IL1A (gene 3552)
Kind of experiment: BSK_LPS_IL1a: BioMAP Diversity Plus: LPS Assay for Interleukin-1 alpha (IL1a) Biomarker Activity (AID 2283080). To be noted: primary human HUVEC with PBMC; actives raise or lower the signal. Put shortly:
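Measured: IL-1 alpha via ELISA at 24 h in LPS-activated human umbilical vein endothelium–PBMC co-culture. Baseline: DMSO, bidirectional fitting.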

Read-out in experiment [10]: Monocyte Chemoattractant Protein-1 (MCP1), CCL2 (gene 6347)
In words: BSK_LPS_MCP1: BioMAP Diversity Plus: LPS Assay for Monocyte Chemoattractant Protein-1 (MCP1) Biomarker Activity (AID 2283081).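 As to AC50: secreted MCP-1 protein quantified by ELISA in culture supernatant.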 To be noted: primary human HUVEC with PBMC; actives raise or lower the signal. In outline: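 LPS-stimulated HUVEC/PBMC co-culture; chemical, 24 h; MCP-1 by ELISA; bidirectional fit vs DMSO; cytotoxicity via SRB (0.1% stain, 10% TCA fix, 560 nm) in parallel wells.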

A short description of experiment [11]: BSK_LPS_PGE2: BioMAP Diversity Plus: LPS Assay for Prostaglandin E2 (PGE2) Biomarker Activity (AID 2283082).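 As to AC50: secreted prostaglandin E2 measured by ELISA in LPS-stimulated co-culture.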 To be noted: primary human HUVEC with PBMC; actives raise or lower the signal. Put shortly:
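ELISA read-out of PGE2 from human umbilical vein endothelial cells co-cultured with peripheral blood mononuclear cells under LPS, 24 h post-dose. Gain or loss of signal scored relative to DMSO baseline.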

Read-out in experiment [12]: Macrophage colony-stimulating factor (MCSF), CSF1 (gene 1435)
Kind of experiment: BSK_LPS_MCSF: BioMAP Diversity Plus: LPS Assay for Macrophage colony-stimulating factor (MCSF) Biomarker Activity (AID 2283083). To be noted: primary human HUVEC with PBMC; actives raise or lower the signal. Put shortly:
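Compound is added to a human vascular primary co-culture of umbilical vein endothelium and blood mononuclear cells. After 24 h, M-CSF is quantified by ELISA. Signal changes are fitted in both directions against DMSO.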

Read-out in experiment [13]: Tissue Factor, F3 (gene 2152)
Kind of experiment: BSK_LPS_TissueFactor: BioMAP Diversity Plus: LPS Assay for Tissue Factor Biomarker Activity (AID 2283084). To be noted: primary human HUVEC with PBMC; actives raise or lower the signal. Put shortly:
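In this co-culture system of umbilical vein endothelium with PBMC, stimulated with LPS, cell-surface CD142 is detected by ELISA at 24 h. Endpoint values derive from bidirectional fitting, DMSO serving as baseline.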

Read-out in experiment [14]: Tumor necrosis factor (Homo sapiens) (UniProt P01375)
In words: BSK_LPS_TNFa: BioMAP Diversity Plus: LPS Assay for Tumour Necrosis Factor alpha (TNFa) Biomarker Activity (AID 2283085).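 As to AC50: TNFa protein level quantified by ELISA in the co-culture.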 To be noted: primary human HUVEC with PBMC; actives raise or lower the signal. In outline: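 HUVEC/PBMC co-culture, LPS-stimulated; 24 h post-dose; TNFa by ELISA; gain or loss of signal fitted bidirectionally vs DMSO baseline.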

Read-out in experiment [15]: Vascular cell adhesion molecule 1 (VCAM1), VCAM1 (gene 7412)
Kind of experiment: BSK_LPS_VCAM1: BioMAP Diversity Plus: LPS Assay for Vascular cell adhesion molecule 1 (VCAM1) Biomarker Activity (AID 2283086). To be noted: primary human HUVEC with PBMC; actives raise or lower the signal. In outline: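 ELISA read-out of VCAM-1 at 24 h post-dosing in an LPS-driven HUVEC/PBMC primary human co-culture; gain or loss of signal fitted bidirectionally against DMSO baseline. Cytotoxicity tracked in parallel cultures by SRB total-protein staining.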

Read-out in experiment [16]: CD40, CD40 (gene 958)
Kind of experiment: BSK_SAg_CD40: BioMAP Diversity Plus: SAg Assay for CD40 Biomarker Activity (AID 2283088). To be noted: primary human HUVEC with PBMC; actives raise or lower the signal. In outline:
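Fluorescence ELISA read-out of CD40 from umbilical vein endothelium plus peripheral blood mononuclear cells, sampled 24 h after dosing. Values come from bidirectional curve fitting with DMSO as baseline.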

Read-out in experiment [17]: CD69, CD69 (gene 969)
Kind of experiment: BSK_SAg_CD69: BioMAP Diversity Plus: SAg Assay for CD69 Biomarker Activity (AID 2283089).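 As to AC50: cell surface CD69 protein quantified by ELISA with fluorescence detection.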 To be noted: primary human HUVEC with PBMC; actives raise or lower the signal. In outline:
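ELISA, fluorescence read-out: CD69 on human umbilical vein endothelial cell + PBMC co-culture, 24 h post-dosing. Gain or loss of signal fitted bidirectionally against DMSO baseline.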

Read-out in experiment [18]: Monocyte Chemoattractant Protein-1 (MCP1), CCL2 (gene 6347)
Kind of experiment: BSK_SAg_MCP1: BioMAP Diversity Plus: SAg Assay for Monocyte Chemoattractant Protein-1 (MCP1) Biomarker Activity (AID 2283090). To be noted: primary human HUVEC with PBMC; actives raise or lower the signal. In outline:
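Values derive from bidirectional fitting of ELISA-measured MCP1 against DMSO controls. Readings were taken 24 h after dosing human vascular endothelial cells co-cultured with peripheral blood mononuclear cells under superantigen stimulation.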

Read-out in experiment [19]: E-selectin (Homo sapiens) (UniProt P16581)
Kind of experiment: BSK_SAg_Eselectin: BioMAP Diversity Plus: SAg Assay for Eselectin Biomarker Activity (AID 2283091). To be noted: primary human HUVEC with PBMC; actives raise or lower the signal. In outline: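 Primary human endothelial cells and peripheral blood mononuclear cells were co-cultured and exposed to chemical for 24 hours. E-selectin levels were then quantified by ELISA, with bidirectional curve fitting normalised to DMSO controls.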

Structures are written as SMILES. Several values for one entry are separate records, joined by “and”; a condition that tells them apart may be missing. Equal entries are not always repeated. Some compounds were tested as several samples or in several runs, with calls that do not always agree. Activity calls are given as the source filed them. The calls were made as follows: active = hit-call score of the fitted dose curve at least 0.9, where 1 is the maximum; inactive = score below 0.9.

Chain of E-selectin (Homo sapiens) (P16581 whole entry, looked up): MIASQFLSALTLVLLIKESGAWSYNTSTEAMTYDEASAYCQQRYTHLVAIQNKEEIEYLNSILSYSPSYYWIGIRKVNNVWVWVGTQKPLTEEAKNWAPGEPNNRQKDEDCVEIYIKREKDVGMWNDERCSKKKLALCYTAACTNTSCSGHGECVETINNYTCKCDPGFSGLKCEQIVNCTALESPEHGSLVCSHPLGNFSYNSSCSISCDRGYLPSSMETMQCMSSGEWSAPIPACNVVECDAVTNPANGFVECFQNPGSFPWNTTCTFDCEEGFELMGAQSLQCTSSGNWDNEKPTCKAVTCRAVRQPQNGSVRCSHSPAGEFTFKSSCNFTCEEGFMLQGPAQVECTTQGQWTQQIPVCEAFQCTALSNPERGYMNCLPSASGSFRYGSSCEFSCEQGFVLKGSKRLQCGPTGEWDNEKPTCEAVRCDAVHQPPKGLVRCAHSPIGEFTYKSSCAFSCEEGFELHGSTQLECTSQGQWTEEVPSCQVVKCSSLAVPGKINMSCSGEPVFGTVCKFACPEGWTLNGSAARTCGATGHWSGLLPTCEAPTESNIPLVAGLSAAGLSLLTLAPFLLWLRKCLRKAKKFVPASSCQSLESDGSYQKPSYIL
Chain of Tumor necrosis factor (Homo sapiens) (P01375 whole entry, looked up): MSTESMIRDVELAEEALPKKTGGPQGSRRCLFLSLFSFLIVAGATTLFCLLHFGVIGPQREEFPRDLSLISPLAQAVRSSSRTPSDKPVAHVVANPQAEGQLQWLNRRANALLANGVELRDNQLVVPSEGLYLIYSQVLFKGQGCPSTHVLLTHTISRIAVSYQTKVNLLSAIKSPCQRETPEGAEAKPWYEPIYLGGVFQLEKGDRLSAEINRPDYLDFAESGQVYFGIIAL

`NC(=O)c1c(Cl)cccc1Cl`: the result in experiment [1], in [2], in experiment [3], in experiment [4], in experiment [5] and in experiment [6] was inactive. The result in experiment [7], in experiment [8], in experiment [9], in [10], in [11] and in experiment [12] was inactive. Further, the outcome in [13], in experiment [14], in experiment [15], in experiment [16], in [17] and in [18] was inactive. In addition, in experiment [19], the outcome was inactive.

For orientation: AC50 means the concentration at which the activity in the assay is half-maximal. Regarding `CC/C(=C(\c1ccccc1)c1ccc(OCCN(C)C)cc1)c1ccccc1`, the concentration at half-maximal activity (AC50) in experiment [1] was 8.7 µM (active) and 6.05 µM (active); in experiment [2] it was 5.98 µM (active) and 7.88 µM (active); in experiment [3], 7.84 µM (active) and 8.19 µM (active); in experiment [4] it was 9.92 µM (active) and 9.67 µM (active); in experiment [5], 7.05 µM (active) and 5.81 µM (active); in experiment [6] it was 28.3 µM (active) and 14.3 µM (active). In addition, the AC50 in [7] is 26.5 µM (active) and 10.8 µM (active); in experiment [8] it was 9.77 µM (active) and 10.4 µM (active); in experiment [9], 6.74 µM (active) and 9.95 µM (active); in experiment [10] it was 28.3 µM (active) and 12.4 µM (active); in [11], 33.6 µM (active); in experiment [12], 15.3 µM (active) and 8.1 µM (active). Moreover, the AC50 in experiment [13] is 29.1 µM (active) and 20 µM (active); in [14], 28.6 µM (active) and 17.4 µM (active); in experiment [15], 24.3 µM (active) and 13.6 µM (active); in experiment [16], 9.12 µM (active) and 6.03 µM (active); in [17], 8.89 µM (active) and 8.09 µM (active); in experiment [18], 10.4 µM (active) and 10.1 µM (active). The AC50 in experiment [19] was 11.6 µM (active) and 12.5 µM (active). Besides, in experiment [11], the outcome was inactive.

On to `CCCCOCCOCCO`, for which the outcome in experiment [1], in experiment [2], in experiment [3], in [4], in [5] and in experiment [6] was inactive. Also, the outcome in experiment [7], in experiment [8], in experiment [9], in experiment [10], in experiment [11] and in [12] was inactive. Further, the result in experiment [13], in experiment [14], in experiment [15], in [16], in experiment [17] and in [18] was inactive. Also, the result in [19] was inactive.
